Compound activity: PubChem BioAssay, The Scripps Research Institute Molecular Screening Center
Shown are actives, neighbours in structure and some others; about 5.7% of the full set was active somewhere.
DAX1 inh-1 = inhibitors of human orphan nuclear receptor DAX1 (NR0B1); inhibition, % at 6.75 µM; P51843; AID 504766; 340,000 compounds, 0.99% hits; HEK293 Gal4-DAX1 luciferase reporter, luminescence;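 active = inhibition above the mean over all tested compounds plus 3 SD, cut at about 4.2% in these data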;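 also: 0% = DAX1-transfected cells with DMSO and 100% = empty-vector control cells with DMSO; inhibition shows as a rise in luminescence from relieved DAX1 repression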
Target sequence (P51843 207-470 limits assumed): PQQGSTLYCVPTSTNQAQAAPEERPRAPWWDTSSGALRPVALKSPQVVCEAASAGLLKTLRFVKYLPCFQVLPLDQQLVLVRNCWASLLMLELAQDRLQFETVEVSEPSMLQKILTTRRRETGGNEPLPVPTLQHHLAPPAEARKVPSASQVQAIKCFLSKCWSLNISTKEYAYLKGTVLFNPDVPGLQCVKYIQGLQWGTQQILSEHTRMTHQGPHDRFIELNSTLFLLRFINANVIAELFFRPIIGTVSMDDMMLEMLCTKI
ssDAF-12 act = S. stercoralis DAF-12 activation, primary screen; activation, % at 6.8 µM; HEK293 ssDAF-12/GRIP1 lit1-tk-luc reporter, luminescence; % of 3 µM dafachronic acid response; AID 652126; 370,000 compounds, 1% hits;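 active = activation above the mean over all tested compounds plus 3 SD, cut at about 0.9% in these data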;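 also: 0% = DMSO-only wells and 100% = 3 µM delta7-dafachronic acid wells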
AHR act = activates the human aryl hydrocarbon receptor; activation, % at 5 µM; AHR-responsive luciferase reporter cells, luminescence; 320,000 compounds, 2.5% hits; P35869; in the data active = activation above about 47%;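 also: 0% = vehicle wells and 100% = reference agonist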
DAX1 inh-2 = DAX1 (NR0B1) inhibition, primary screen | AID 652010 | inhibition, % at 6.8 µM | HEK293T StAR-luciferase reporter, SF-1/DAX-1 repression relief | 370,000 compounds, 1.1% hits;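 active = inhibition above the mean over all tested compounds plus 3 SD, cut at about 3.6% in these data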;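 also: 0% = DAX-1 cells with DMSO and 100% = cells lacking DAX-1 with DMSO; higher inhibition means more luminescence from relief of DAX-1 repression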
hgDAF-12 ag = agonists of H. glycines DAF-12 nuclear receptor; HEK293 GAL4-hgDAF12 UAS-luciferase reporter, agonist luminescence; normalized to butyrate control; activation, % at 6.8 µM; 370,000 compounds, 1.8% hits; AID 687014;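 active = activation above a cutoff set at the mean of all screened compounds plus 3 SD, cut at about 10% in these data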;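 also: 0% = DMSO wells and 100% = sodium butyrate wells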
hcDAF12 agonist = activators of H. contortus DAF-12 nuclear receptor. AID 652067. HEK293 hcDAF-12 lit1-tk-luc reporter, luminescence; 0% DMSO, 100% Δ7-dafachronic acid. activation, % at 6.8 µM. 370,000 compounds, 1.4% hits;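 active = activation above the mean of all tested compounds plus 3 SD, cut at about 5.5% in these data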;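 also: 100% = response to 3 µM Δ7-dafachronic acid high control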
* marks the source's active call; other numbers are inactive results; / = not tested or not shown.

SMILES | DAX1 inh-1 | ssDAF-12 act | AHR act | DAX1 inh-2 | hgDAF-12 ag | hcDAF12 agonist
CSc1nc(C)[nH]c(=O)c1C#N | 0 | -1 | 4 | 0 | -1 | -2
O=[N+]([O-])c1cccc(C(=Nc2ccccc2)NO)c1 | -1 | -1 | 19 | -1 | 1 | 0
Clc1ccc(C2NCCc3sccc32)cc1 (configuration not stated) | -1 | -2 | 14 | 0 | -2 | 0
Cc1ccc(CNC(=O)Nc2ccc(C)cc2)cc1 | 1 | 0 | 5 | 0 | 4 | 1
CC1=NN(C(N)=S)C(=O)C1N=Nc1ccccc1[N+](=O)[O-] (configuration not stated) | 0 | -1 | / | -1 | 4 | 1
O=C(NCCCn1ccnc1)c1cc2cc([N+](=O)[O-])ccc2oc1=O | 4.2* | 0 | 4 | 0 | 1 | 0
Nn1c(SCc2ccc(F)cc2)nnc1-c1cccnc1 | 0 | -1 | 2 | 0 | 1 | 1
COc1ccc(N=c2sc3ccccc3n2C)cc1 | 5.6* | 0 | 33 | 4.5* | 11* | 6.1*
O=C(Nc1nc2cc3c(cc2s1)OCCO3)c1cccc(N2C(=O)CCC2=O)c1 | 3 | -1 | 52* | 0 | 2 | 1
CC(=O)Nc1ccc2nc(-c3ccc(Br)o3)[nH]c2c1 | -1 | 0 | 33 | 1 | 11* | 2
Cc1ccc2c(c1)-c1cc(C)nn1C(c1ccc3c(c1)OCO3)N2 (configuration not stated) | 0 | -2 | 94* | -1 | 2 | -2
O=C(CNC(=O)c1ccccc1)OCc1nnc(-c2ccc(Cl)cc2)o1 | 0 | -1 | 0 | 1 | 5 | -1
CSc1c2c(nc3ncnn13)CCC2 | -1 | -1 | -2 | 0 | 2 | 2
O=C(NCCOc1ccccc1)c1ccccc1Cl | 2 | 0 | 2 | 3 | 12* | 4
Cc1nn(-c2ccccc2)c(C)c1/C=C/C(=O)OCC(=O)Nc1ncc(Cl)cc1Cl | 0 | -1 | 7 | 1 | 0 | 1
Cc1csc(NC(=O)c2cc3c(s2)-c2ccccc2OC3)n1 | -2 | 0 | 68* | -1 | 4 | 0
COc1ccc(S(=O)(=O)Cc2ccc(C(=O)NCCCN3CCc4ccccc4C3)o2)cc1 | 2 | 3.5* | 0 | 0 | 3 | 5.8*
Cn1c(C(=O)NCCc2ccccc2)cc(=O)n(C)c1=O | 0 | -2 | 0 | 0 | 5 | -1
Cc1ccc(NC(=O)CSc2ccccc2NC(=O)c2cccc(Cl)c2)cc1Cl | -1 | -1 | 7 | 0 | 1 | 0
CCc1nnc(NC(=O)CSc2ccc(-c3ccc(C)cc3)nn2)s1 | 0 | -2 | 12 | 2 | 4 | 3
COc1ccc2[nH]c3c(N4CCc5ccccc5C4)ncnc3c2c1 | -8 | -2 | 58* | -2 | -4 | -5
CNc1cnc(-c2ccc(F)c(F)c2F)cn1 | / | 0 | / | 3.8* | 12* | 2
CCCCn1c(=O)[nH]c2nc3cc(N)ccc3nc2c1=O | 0 | -1 | 3 | 0 | 6 | 3
O=c1[nH]cnc2c1sc1nc3c(c(-c4ccc(Cl)cc4)c12)CCC3 | 0 | -1 | -2 | 1 | -1 | -1
O=C(NN=Cc1ccc2c(c1)OCO2)c1ccncc1 | 1 | -1 | / | 1 | -1 | 0
SMILES | DAX1 inh-1 | ssDAF-12 act | AHR act | DAX1 inh-2 | hgDAF-12 ag | hcDAF12 agonist
C1CCc2nc3c(nc2C1)CCCC3 | 5.0* | -1 | 1 | 1 | 1 | -1
COC(=O)CSc1nc(C)cc(C)c1C#N | 0 | -1 | 2 | 0 | 3 | 0
COc1ccc(C2C=C(c3ccc(C)cc3)Nc3ncnn32)cc1 (configuration not stated) | -1 | 0 | / | 1 | 11* | 2
COCCOC(=O)c1c(NC(=O)CN2CCCc3ccccc32)sc(C(N)=O)c1C | 1 | -1 | 21 | -1 | -1 | 1
CC1=CC(C)(C)N(C(=O)CN2C(=O)c3ccccc3C2=O)c2ccc(C)cc21 | 0 | -2 | -1 | 0 | 0 | -1
Cc1cccc(/C(N)=N/OC(=O)c2ccncc2)c1 | 1 | 0 | / | 9.4* | 16* | 3
Cc1ccc(C(=O)NNC(=O)/C=C\C(=O)O)cc1 | 0 | -1 | 5 | 0 | 0 | 0
O=C(CCCC(=O)c1ccc(F)cc1)c1ccc(F)cc1 | 4.8* | 1 | 0 | 2 | 8 | 2
C=C(CN(C)C)C(=O)c1cc(C)ccc1C | -4 | -1 | / | -3 | -9 | -1
Cc1ccc2c(=O)n3c(nc2c1)C(Cc1ccccc1)NC(=O)c1cc2ccccc2cc1-3 (configuration not stated) | 0 | 1.2* | / | 2 | -1 | 1
O=C(Nc1ncc(Cc2ccccc2Cl)s1)C1CCCO1 (configuration not stated) | 0 | 0 | 2 | 2 | 12* | 2
O=C(c1ccc(CS(=O)(=O)c2ccc(Br)cc2)o1)N1CCN(c2ccccn2)CC1 | -3 | -1 | 17 | -1 | -1 | -1
O=C(/C=C/c1ccccc1)NCCS(=O)(=O)N1CCN(c2ccccc2F)CC1 | 0 | -1 | 4 | -1 | -4 | -1
Cc1cccc(N2CC(C(=O)Nc3ccc(S(=O)(=O)N4CCOCC4)cc3)CC2=O)c1 (configuration not stated) | 1 | -1 | 1 | 0 | -4 | 0
CC(=O)c1c(C)[nH]c(C(=O)CSc2nnc(-c3ccco3)n2Cc2ccccc2)c1C | -2 | -2 | 69* | -2 | -3 | -2
Cc1ccccc1-c1cc2nc(-c3ccc([N+](=O)[O-])cc3)cc(=O)n2[nH]1 | -1 | -1 | 1 | -1 | -1 | 1
CCN(CC(=O)Nc1ccccc1C(F)(F)F)C(=O)c1oc2c(Cl)cccc2c1C | 0 | 0 | 6 | 1 | 2 | 2
O=C(Cc1ccccc1)Nc1ccc(SC(F)F)cc1 | 4.3* | -1 | 2 | 1 | 6 | 2
Cc1cccc(C(=O)Nc2cc(NC(=O)c3cccs3)ccc2C)c1 | -1 | -2 | 41 | 1 | -1 | 0
COc1cc(/C=C(/C#N)c2ccccc2)ccc1Oc1ccc([N+](=O)[O-])cn1 | -2 | -1 | -2 | -1 | 1 | 0
O=c1oc2ccccc2n1CCn1c2ccccc2c2nc3ccccc3nc21 | -1 | -2 | 22 | 0 | 2 | -1
COc1ccc(OCc2nc(N)nc(Nc3ccc(C)cc3)n2)cc1 | 1 | -1 | 65* | 1 | 3 | 0
CN(C)c1ccc(/C=N/NC(=O)c2ccccc2Cl)cc1 | -1 | -1 | 24 | -2 | 5 | 1
Cc1nc2cc3c(cc2c(C)c1C(=O)OC(C)C)OCO3 | 2 | -1 | 64* | 1 | 6 | -1
